From PubChem BioAssay (EPA / NIEHS)
Records with an inconclusive call do not appear. Active and inactive are the calls of the source. The calls were made as follows: active = hit-call score of the fitted dose curve at least 0.9, where 1 is the maximum; inconclusive = response in the unintended direction; inactive = score below 0.9.

These compounds were tested against human Thyroid Receptor alpha (THRa1), THRA (gene 7067) (UniProt P10827) (assay: ATG_THRa1_TRANS: Attagene TRANS-FACTORIAL HepG2 Assay for human Thyroid Receptor alpha (THRa1) (AID 2283014)).
Sequence of human Thyroid Receptor alpha (THRa1), THRA (gene 7067) (P10827 whole entry, looked up, the tested form may be a part): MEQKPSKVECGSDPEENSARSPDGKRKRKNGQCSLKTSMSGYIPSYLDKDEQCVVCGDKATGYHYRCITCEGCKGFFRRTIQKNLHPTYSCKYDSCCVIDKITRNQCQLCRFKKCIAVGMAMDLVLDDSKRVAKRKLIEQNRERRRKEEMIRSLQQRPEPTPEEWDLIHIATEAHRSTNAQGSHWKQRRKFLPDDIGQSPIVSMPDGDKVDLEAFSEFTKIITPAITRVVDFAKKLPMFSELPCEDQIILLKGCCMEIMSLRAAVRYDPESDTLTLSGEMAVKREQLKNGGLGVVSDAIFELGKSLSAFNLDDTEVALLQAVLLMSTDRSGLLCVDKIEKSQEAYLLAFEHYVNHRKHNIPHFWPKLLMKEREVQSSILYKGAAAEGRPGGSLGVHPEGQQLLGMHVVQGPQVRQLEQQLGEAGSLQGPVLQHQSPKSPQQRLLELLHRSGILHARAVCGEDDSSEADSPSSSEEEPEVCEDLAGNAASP
How it was run: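 Measured here is mRNA from a GAL4-UAS reporter in transfected HepG2 cells carrying a Gal4-fused receptor, 24 h post-dose. DMSO served as negative control and baseline.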
With `Cc1occc(=O)c1OC(=O)C(C)C` the outcome was “inactive”. `CC/C=C\CCOC(=O)CC` was tested, and the outcome was “inactive”. `O=C(c1ccccc1)C(O)c1ccccc1` (configuration not stated) was tested, and the outcome was “inactive”. In the case of `CCOc1ccc(N=Nc2ccc(C=Cc3ccc(N=Nc4ccc(OCC)cc4)cc3S(=O)(=O)O)c(S(=O)(=O)O)c2)cc1`, the outcome is reported as “inactive”. For `CC1(C)O[C@@H]2[C@@H](CO[C@@]3(COS(N)(=O)=O)OC(C)(C)O[C@@H]23)O1`, the outcome was “inactive”. In the case of `C=C(C#N)C(=O)OCC`, the outcome is reported as “inactive”. `O=Cc1ccccc1S(=O)(=O)O` was tested, and the outcome was “inactive”. In the case of `Nc1ccn([C@H]2CS[C@@H](CO)O2)c(=O)n1`, the outcome is reported as “inactive”. In the case of `O=c1c(O)c(-c2ccc(O)cc2)oc2cc(O)cc(O)c12`, the outcome is reported as “inactive”. With `CCN(CC)C(=O)N(CC)CC` the outcome was “inactive”. With `CC(CN=Cc1ccccc1O)N=Cc1ccccc1O` (configuration not stated) the outcome was “inactive”. With `OCCCCC(O)CO` (configuration not stated) the outcome was “inactive”. With `Cc1cc(=O)oc2cc(N(C)C)ccc12` the outcome was “inactive”. `CCC1CCCCC1` was tested, and the outcome was “inactive”. `CC(C)Nc1nc(N)nc(Cl)n1` was tested, and the outcome was “inactive”. For `CC=CC=CCOC(=O)C(C)C`, the outcome was “inactive”. With `CCNCCO` the outcome was “inactive”. In the case of `NCC1CCCC(CN)C1` (configuration not stated), the outcome is reported as “inactive”. In the case of `CCCC[P+](CCCC)(CCCC)CCCC`, the outcome is reported as “inactive”. For `OCc1ccc(Cl)cc1Cl`, the outcome was “inactive”. For `CCC(C)=O`, the outcome was “inactive”. In the case of `COc1ccc(COC(C)=O)cc1`, the outcome is reported as “inactive”.
